Compounds with a hit are over-represented: about 2.8% of the library has one in this group of screens.
a7 integrin act: activates integrin-mediated alleviation for muscular dystrophy | AID 624291 | alpha7betagal myoblasts, beta-gal FDG fluorescence, 48 h | 0.064% of 350,000 active | Potency, µM (series often up to 38.3 µM), for the others: at the top dose activation, actives largely listed as activators;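 further: potency means the concentration at half of the fitted maximal effect; 100% = response of the positive control SU9516; nearly all actives have a fitted effect of over 60% in size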
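alpha7betagal+/- myoblasts (passage 13, 250/well) treated 48 h at 37C with compounds at 1:260 dilution of DMSO stock. Lysed, then beta-galactosidase activity read as FDG fluorescence (ex 480/em 540) after 30 min, with pre-read for autofluorescence.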
DRD3 agonist: activates the human D3 dopamine receptor | P35462 | D3R DiscoveRx beta-arrestin cells, luminescence, 90 min | max activation, % | 0.58% of 410,000 active | AID 652048; in the data active means max activation above about 30%; further: 0% is about no effect
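Agonist-mode cell screen: cells plated at 1500/well and incubated overnight at 37 °C, then exposed to library compounds for 90 min at 37 °C. Detection reagent was added for 30–60 min at room temperature, and luminescence was read.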
CBFb RUNX1 block: blocks binding between human CBF-beta and RUNX1. Potency, µM (titrated, usually from 59.8 µM), inactives show at the highest dose activity, negative = inhibition, actives largely listed as inhibitors. 230,000 tested, under 10 active. AlphaScreen CBFb-His/RUNX1-biotin binding, biochemical. Q01196+Q13951. AID 1477; further: % of control where 0% means no effect
Target sequence (Q01196 whole entry, looked up): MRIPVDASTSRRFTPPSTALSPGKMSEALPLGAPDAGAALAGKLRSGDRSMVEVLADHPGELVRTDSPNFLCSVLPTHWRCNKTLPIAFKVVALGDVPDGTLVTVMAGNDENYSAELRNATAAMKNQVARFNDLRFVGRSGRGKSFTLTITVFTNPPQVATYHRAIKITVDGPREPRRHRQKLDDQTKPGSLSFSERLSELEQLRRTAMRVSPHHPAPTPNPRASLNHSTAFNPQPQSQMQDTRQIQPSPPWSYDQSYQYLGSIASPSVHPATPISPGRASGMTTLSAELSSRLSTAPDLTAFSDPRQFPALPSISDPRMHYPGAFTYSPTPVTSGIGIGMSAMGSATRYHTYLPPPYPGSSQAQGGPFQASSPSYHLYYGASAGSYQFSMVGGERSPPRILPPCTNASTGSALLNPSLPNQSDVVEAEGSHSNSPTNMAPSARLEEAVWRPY
Target sequence (Q13951 whole entry, looked up): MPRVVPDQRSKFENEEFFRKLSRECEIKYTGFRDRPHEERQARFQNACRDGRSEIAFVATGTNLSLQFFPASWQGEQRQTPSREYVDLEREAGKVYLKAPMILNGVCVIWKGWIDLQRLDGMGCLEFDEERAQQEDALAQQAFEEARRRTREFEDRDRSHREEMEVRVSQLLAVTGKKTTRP
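AlphaScreen binding: CBFb-His and RUNX1-biotin (30 nM each) preincubated 20 min, compound added for 15 min, then nickel and streptavidin beads for 90 min, all at room temperature. Disruption of the interaction by any mechanism counts as activity.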
DRD3 antagonist: D3 dopamine receptor (human) antagonism. P35462. D3R cells, DiscoveRx beta-arrestin luminescence, antagonist mode; active compounds read low. max response, negative = inhibition, %. 2.5% of 360,000 active; in the data active means max response below about -50%; inconclusive means no clear call, values can overlap the other calls; further: on the % scale 0 is the no-effect control and ±100 the full control effect
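Cells plated overnight at 1500 cells/well, then exposed to library compounds with dopamine controls for 90 minutes at 37 degrees C. DiscoveRx reagent added for 30–60 minutes at room temperature; luminescence read, quantitative HTS format.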
PTHR1 ag: agonists of human PTHR1 parathyroid hormone receptor; Q03431; HEK293 GP2 PTHR1 cells, GloSensor cAMP luminescence, 1 h; Potency, µM (doses to about 115 µM), for inactives: top-dose activation, hits mostly activators; 0.075% of 410,000 active; AID 743266; further: potency means the concentration at half of the fitted maximal effect; nearly all actives have a fitted effect of over 55% in size
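HEK-293-derived GP2 cells expressing PTHR1 and a GloSensor cAMP reporter, 3,000/well, plated overnight, given luciferin plus IBMX (each 0.5 mM as added) for 1 h at 37 °C, then compound for 1 h at 37 °C. Luminescence was read after 15 min at room temperature.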
MBNL1 CUG block: MBNL1-poly(CUG) RNA binding inhibition | TR-FRET MBNL1-His/biotin-(CUG)12 binding, 665/545 ratio | Potency, µM (highest dose often 57.5 µM), for inactives: at the top dose activity change, negative = inhibition, actives largely listed as inhibitors | 0.036% of 280,000 active | AID 2675; active means well fitted inhibition curve with a large enough effect in the signal ratio, with a control signal flat, not every such curve was filed as active; inconclusive means small, poorly fitted or top-dose-only effect, or effect the other way, or a change in a side signal; inactive means no such curve, though single readings can be large or run the other way; the % refers to the signal ratio; further: potency means the concentration at half of the fitted maximal effect; on the % scale 0 is the no-effect control and ±100 the full control effect
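Compound titration spanned 92 nM–58 uM against the MBNL1-His/biotin-(CUG)12 complex. After 60 min at room temperature with 5 nM streptavidin-XL665 and 0.055 ng/ul terbium anti-His, ratiometric 665/545 nm emission (Ex 340 nm) normalized to controls.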
* marks the source's active call; other numbers are inactive results; i = inactive; ? = inconclusive; . = no result shown; ! = not confirmed by another sample; [ ] = another dose, or the depositor's remark. Unless noted, the call rests on the fitted dose curve; in most records, active means well fitted curve in the direction sought with a large enough effect; inconclusive means small, poorly fitted or top-dose-only effect, or another doubt; inactive means no such curve, though single readings can be large; an effect the other way counts as inactive or inconclusive.

SMILES | a7 integrin act | DRD3 agonist | CBFb RUNX1 block | DRD3 antagonist | PTHR1 ag | MBNL1 CUG block
COc1cccc(CC2(CO)CCCN(Cc3cn(C)c4ccccc34)C2)c1 (stereo not drawn) | 0% | -12 | 4% | 0 | i | -16%
COc1cccc(CN2CCN(S(=O)(=O)c3ccccc3)CC2)c1OC | 37% | 4 | . | 2 | -15% | .
Cc1nc2nc(SCC(=O)NC(C)c3ccccc3)nn2c(C)c1Cc1c(F)cccc1Cl (stereo not drawn) | . | -7 | . | . | i | .
Oc1ccc(Cl)c(CN2CCN(c3ncc(Cc4ccccc4)cn3)CC2)c1 | . | 0 | . | -25 | -24% | .
COc1cccc(OCCCCN2CC(C)OC(C)C2)c1 (stereo not drawn) | -7% | -8 | -4% | -87* | i | -4%
CC(=O)Nc1ccc(SCC(=O)N(C)C2CCS(=O)(=O)C2)cc1 (stereo not drawn) | -10% | -12 | 8% | -59* | i | -2%
O=C[C@H](O)[C@@H](O)[C@H](O)[C@H](O)CO | . | 10 | . | . | . | .
CC(=O)C1=C(O)C(=O)N(Cc2cccnc2)C1c1ccc(Cl)cc1 (stereo not drawn) | 12% | 35* | 8% | -50* | 6%[57.5 µM] | 11%
CC(C(=O)O)c1cccc(Oc2ccccc2)c1 (stereo not drawn) | . | -29 | -4% | -62* | -12% | .
CCCOC(=O)N[C@@H]1C(=O)N2C(C(=O)OCCC)=C(C)CS[C@H]12 | -6% | -17 | . | -53* | 17% | -5%
O=C(c1ccccc1Cl)N1CCNCC1 | -8% | 7 | -1% | -5 | i | 9%
O=[N+]([O-])c1ccc(Cl)c(/C=N/n2c(COc3ccccc3)n[nH]c2=S)c1 | -20% | -32 | -2% | -58* | i | ?
NC(=O)c1c(NC(=O)c2cc3ccccc3o2)sc2c1CCC2 | 8% | 1 | 2% | 3 | -93% | 7%
CC1CCN(CCOCCOc2ccccc2Br)CC1 | -40% | -21 | 7% | -61* | i | -7%
c1ccc(N2CCN(CCc3nnc4n3CCCCC4)CC2)cc1 | 1% | -9 | 6% | -8 | i | -1%
COc1ccccc1N1CCN(Cc2nc(N)nc(Nc3ccccc3)n2)CC1 | 10% | -9 | -10% | -71* | -33% | 7%
c1ccc(CN2CCC3CC2c2cc(N4CCCCC4)ccc23)cc1 (stereo not drawn) | -13% | -16 | . | ? | -5% | .
Cc1cccnc1C(NC(=O)C1CCN(CCOc2ccc(F)cc2)CC1)c1ccc(Cl)cc1 (stereo not drawn) | . | -22 | . | 0 | -10% | .
O=C(C[n+]1ccc2ccccc2c1)Nc1cc(C(F)(F)F)ccc1Cl | -31% | -36 | 6% | -68* | -3% | ?
CCCNCC1COc2ccccc2O1 (stereo not drawn) | 15% | -44 | 0% | -70* | -6%[57.5 µM] | 5%
COc1ccc(-c2cc(=O)c3cc(OC)ccc3[nH]2)cc1 | -8% | -10 | -1%[2.36 µM] | 6 | -15% | 29%
COc1ccc(Cl)cc1C(=O)NNC(=O)c1csc(N2CCOCC2)n1 | -13% | 9 | . | 1 | -10% | .
CC[C@]12c3[nH]c4ccc(OC)cc4c3CCN1C(=O)C(CC(=O)NCCCn1ccnc1)C[C@@H]2C(=O)N1CCN(C(=O)c2ccco2)CC1 (stereo partly drawn) | -2% | 28 | . | 38 | -12% | .
O=C(CCN(CCO)Cc1ccccc1)Nc1ccc(Br)cc1 | -28% | -45 | -2% | ? | -18%[57.5 µM] | 6%
COc1ccc(OCC(=O)Nc2ccc3nn(-c4ccc(OC)cc4)nc3c2)cc1 | . | 62* | . | . | ? | .
SMILES | a7 integrin act | DRD3 agonist | CBFb RUNX1 block | DRD3 antagonist | PTHR1 ag | MBNL1 CUG block
C=C1[C@@H]2CC[C@@H](C2)C1(C)C | . | 1 | . | . | . | .
Cc1ccc(NC(=O)C2CCCN2C(=O)OC(C)(C)C)cc1C (stereo not drawn) | 37% | 0 | 15% | 0 | i | 8%
CCOc1nc(NCCc2ccc(OC)c(OC)c2)nc(NC(C)(C)CO)n1 | 12% | 2 | 2% | -62* | -92% | 4%
CCNC(=O)c1ccc(NC(=O)CC2SC(N3CCCC3)=NC2=O)cc1 (stereo not drawn) | 13% | 4 | . | 0 | i | .
S=c1[nH]nc(-c2cccnc2)n1/N=C/c1ccccc1 | 10% | 5 | -3% | -25 | -24% | -3%
CSc1ccc(CN2CCC2(C)C(=O)NC2CCN(Cc3ccccc3)CC2)cc1 (stereo not drawn) | . | -19 | . | -111* | i | .
COc1cc(C(CCN2CCCC(C)C2)c2c(OC)cc(OC)c3c(C)cc(=O)oc23)cc(OC)c1OC (stereo not drawn) | . | . | 9% | . | . | .
Cc1ccc(C(=O)OCCN(C)Cc2ccccc2)cc1 | ? | -9 | 4% | -29 | -2% | 1%
CCOC(=O)C1CCN(Cc2ccc(N(C)C)cc2)CC1 | 3% | -8 | -5% | -51* | 14%[57.5 µM] | -6%
COc1cc(/C=C/c2ccc3cccc(OC)c3n2)c(OC(C)=O)c([N+](=O)[O-])c1 | 0% | -9 | -13% | -53* | -13%[57.5 µM] | ?
CCOc1ccc(NC(=O)c2cnn3c2NC(C)=C(C(=O)Nc2ccc(Cl)cc2)C3c2ccc(OC)c(OC)c2)cc1 (stereo not drawn) | . | 0 | . | . | -28% | .
CC(C)(C)OC(=O)NCCc1nnc(SCc2ccccc2Cl)o1 | -7% | -2 | 7% | -12 | -33% | 5%
CC(=O)N1CCC2(CC1)OC(=O)C(C)=C2C(=O)Nc1cccc(Cl)c1C | . | 5 | . | . | i | .
COc1ccc(OC)c(CN2CCCC(C(=O)N3CCCCC3)C2)c1 (stereo not drawn) | -23%[7.66 µM] | -30 | 6% | -77* | i | 7%
Cc1[nH]n(-c2ccc([N+](=O)[O-])cc2)c(=O)c1C=NCCc1c[nH]c2ccccc12 | -7% | 37* | 3% | 1 | -30% | ?
O=C(Nc1ccccc1)Nc1nnc([C@@H]2C[C@H](O)[C@@H](CO)O2)s1 | . | -12 | . | -68* | -2% | .
CC1CCC/C=C/C(=O)c2c(O)cc(O)cc2CC(=O)O1 (stereo not drawn) | -52% | -51 | 0% | -89* | -96% | -10%
C/C=C1\[C@H]2C=C(C)C[C@]1(N)c1ccc(=O)[nH]c1C2 | . | 7 | . | . | . | .
CC1CCN(c2nn3c(=O)c(C(=O)NCCc4ccc(Cl)cc4)cnc3s2)CC1 | . | -7 | . | . | i | .
COc1ccc(NS(=O)(=O)c2cccc(C(=O)NCC(c3ccc(OC)cc3)N3CCCC3)c2)cc1 (stereo not drawn) | -20% | -13 | . | ? | -1% | .
CC(=O)c1cccc(NC(=O)C2=CC(c3ccc4c(c3)OCO4)=NS(=O)(=O)N2C)c1 | 8% | -21 | . | -62* | -16% | ?
CC1=CC(=O)C=C(C)C1=NOC(=O)c1cccc([N+](=O)[O-])c1 | -42% | 8 | -1% | -83* | i | ?
Cc1ccc(CN2C3CCCC2CC(NC(=O)c2ccc(C)cc2)C3)cc1 (stereo not drawn) | 0% | -10 | 7% | -109* | i | -1%
COc1cc(/C=N/NC(=O)CSc2ccccn2)ccc1O | 8% | -11 | 8% | 8 | i | 3%
COc1ccc([N+](=O)[O-])cc1NC(=S)NC(NC(=O)Cc1ccc(OC)c(OC)c1)C(Cl)(Cl)Cl (stereo not drawn) | -20% | -12 | 0% | -93* | ? | 9%
